# Reference: publication PMC4336329 (PLoS ONE, 2015)
# Hit rate of the full screen: of about 310,000 compounds, about 14,000 (4.5%) showed an effect of 50% or more. The effect is printed as a negative number. The entries come from a sample that favours strong results as a whole.
# Target: human ether-à-go-go-related gene (hERG) potassium channel (human, UniProt Q12809)
# Assay: primary screen, population patch clamp on CHO cells stably expressing hERG; higher = less effect of the substance
# 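Note: peak tail current of the secondary pulse compared with the same well before compound.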
# Chain of human ether-à-go-go-related gene (hERG) potassium channel (Q12809 whole entry, looked up): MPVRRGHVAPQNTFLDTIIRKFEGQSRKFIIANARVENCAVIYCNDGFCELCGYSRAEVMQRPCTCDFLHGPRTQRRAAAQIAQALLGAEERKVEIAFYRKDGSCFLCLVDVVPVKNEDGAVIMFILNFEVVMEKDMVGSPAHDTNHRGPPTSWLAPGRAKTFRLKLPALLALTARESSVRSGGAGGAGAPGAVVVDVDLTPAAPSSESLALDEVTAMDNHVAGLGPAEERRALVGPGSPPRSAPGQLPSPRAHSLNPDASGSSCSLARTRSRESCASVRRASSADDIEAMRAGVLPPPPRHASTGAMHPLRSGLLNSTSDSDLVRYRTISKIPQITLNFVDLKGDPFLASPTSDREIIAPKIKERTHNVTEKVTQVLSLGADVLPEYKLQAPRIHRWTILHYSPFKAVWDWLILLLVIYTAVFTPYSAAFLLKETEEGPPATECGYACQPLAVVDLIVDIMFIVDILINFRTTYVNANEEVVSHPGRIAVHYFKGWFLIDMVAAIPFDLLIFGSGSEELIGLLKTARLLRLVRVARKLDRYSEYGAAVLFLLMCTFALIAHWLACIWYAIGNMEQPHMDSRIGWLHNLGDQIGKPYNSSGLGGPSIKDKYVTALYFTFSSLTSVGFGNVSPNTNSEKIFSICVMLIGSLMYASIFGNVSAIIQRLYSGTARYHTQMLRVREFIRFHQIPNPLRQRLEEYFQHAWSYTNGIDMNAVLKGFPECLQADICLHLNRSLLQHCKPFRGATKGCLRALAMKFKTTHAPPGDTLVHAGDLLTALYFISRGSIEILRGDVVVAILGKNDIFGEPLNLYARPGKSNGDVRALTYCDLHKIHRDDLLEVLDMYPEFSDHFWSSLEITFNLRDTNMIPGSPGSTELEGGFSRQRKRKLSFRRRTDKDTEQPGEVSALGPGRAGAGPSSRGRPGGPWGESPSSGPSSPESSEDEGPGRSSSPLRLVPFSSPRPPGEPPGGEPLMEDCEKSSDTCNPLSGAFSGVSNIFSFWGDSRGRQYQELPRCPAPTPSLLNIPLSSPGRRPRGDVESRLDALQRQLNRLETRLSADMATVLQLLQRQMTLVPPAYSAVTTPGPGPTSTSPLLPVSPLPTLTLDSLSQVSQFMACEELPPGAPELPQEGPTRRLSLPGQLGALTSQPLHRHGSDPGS
row,SMILES,"hERG current change (%, negative = inhibition) at 10uM"
1,CSc1ccc(/C=C/C(=O)c2ccc(NC(=O)Cc3ccccc3)cc2)cc1,-4.59%
2,COc1ccc(Nc2nc(N)nc(CN(C)C3CCCCC3)n2)cc1,-57.5%
3,CC1=C(C(=O)Nc2ccccn2)C(c2ccccc2Cl)NC(=S)N1 (centres unmarked),10.1%
4,CC(=O)Nc1ccccc1C(F)(F)F,21.2%
5,CCN(CC)CCCN(C(=O)c1ccc(Br)cc1)c1nc(-c2ccc(OC)cc2)cs1.Cl,-73.2%
6,CCN(CC)S(=O)(=O)c1ccc(C(=O)NC(C)(C)C)cc1,19.1%
7,COc1ccc(/C=C/C(=O)N2CCN(C)CC2)cc1OC,6.7%
8,Cc1ccc(S(=O)(=O)N2CCCC(c3nnc4n3-c3ccccc3SC4)C2)cc1 (centres unmarked),-92.8%
9,O=C1C2CCCCN2C(=O)N1CCCN1CCN(c2ccc(F)cc2)CC1 (centres unmarked),-34.8%
10,O=C(CCC(=O)N1CCN(c2ccc(F)cc2)CC1)N1CCN(c2ccc(F)cc2)CC1,-43.9%
11,CC(C)C[NH+]=c1cc(-c2ccccc2)oc2ccc(Cl)cc12.F[B-](F)(F)F,-87.4%
12,Clc1ccc(-c2ccnc(Oc3ccc4ccccc4c3)n2)cc1,7.34%
13,Cc1ccc(CN2CCSc3ccc(C(=O)N4CCN(c5ncccn5)CC4)cc32)cc1,19%
14,c1ccc2c(NCCCN3CCOCC3)c3ccccc3nc2c1,-66.6%
15,c1ccc(CC2CCN(c3nnnn3-c3ccccc3)CC2)cc1,-13.1%
16,Cc1ccc(N2C(=O)NC(=O)C(CCc3ccncc3)(Cc3cccc(Cl)c3Cl)C2=O)cc1 (centres unmarked),6.14%
17,COc1ccc(OCC(=O)N2CCN(C(=O)COc3ccc(Br)cc3)CC2)cc1,-71.9%
18,COc1cccc(-c2nn(-c3ccc(C)cc3)cc2C(=O)NCC2CCCO2)c1 (centres unmarked),-62.2%
19,CCCCc1cc(=O)oc2cc(C)cc(OCC(=O)NCc3ccncc3)c12,-84.1%
20,CCCOc1ccc(CSC2=NCCN2)cc1[N+](=O)[O-],-66.7%
21,O=C(CN1C(=O)NC2(CCCc3ccccc32)C1=O)c1ccc(F)cc1 (centres unmarked),-17%

row,SMILES,"hERG current change (%, negative = inhibition) at 10uM"
1,COc1ccc(O)c(-c2cc(-c3ccccc3[N+](=O)[O-])[nH]n2)c1,-11.7%
2,CC(C)CN1CCC(=O)N([C@H](COc2ccccc2)Cc2ccccc2)CC1,-71.7%
3,O=S(=O)(/N=C(/NS(=O)(=O)c1ccccc1)c1ccccc1)c1ccccc1,20%
4,Cc1ccc(CN2C3CCCC2CC(NC(=O)c2ccc(F)cc2)C3)cc1 (centres unmarked),-74.1%
5,CCN(CC(=O)Nc1c(F)cccc1F)C(=O)C1CCN(C(=O)c2ccc(F)cc2)CC1,4.59%
6,CN(C)c1ccc(/C=N/NC(=O)CCCO)cc1,24.4%
7,O=[N+]([O-])c1cccc(CSC2=NCCN2S(=O)(=O)c2ccccc2)c1,-6.78%
8,O=C(CNCc1ccccn1)Nc1cc(S(=O)(=O)N2CCCCC2)ccc1Cl,-19%
9,O=C(NC(=O)c1csnn1)Nc1ccccc1Cl,9.03%
10,Cc1cc(C)nc(N2CCC(C(=O)NNC(=O)Cc3ccccc3)CC2)n1,8.85%
11,CC1CN(c2ccnc3cc(Cl)ccc23)CC(C)O1 (centres unmarked),-39.7%
12,Cn1c(=O)c2c(nc(SCc3cccnc3)n2Cc2ccc(F)cc2)n(C)c1=O,-30.7%
13,CCOc1cccc(OCCn2cnc3ccccc3c2=O)c1,5.84%
14,COc1ccc(CCNC(=O)C2CCN(S(=O)(=O)c3ccc(-n4cnnn4)cc3)CC2)cc1OC,-13%
15,O=C(NCc1ccccc1)c1cccn(Cc2ccccc2)c1=O,-29.3%
16,O=c1[nH]c(=O)n(C2CCCCC2)c(O)c1/C=N/N1CCCCC1c1cccnc1 (centres unmarked),-13.6%
17,COc1ccc(NC(=O)CC(c2ccc(F)cc2)c2ccc(OC)cc2)cc1 (centres unmarked),23%
18,COc1ccccc1-c1coc2cc(O)cc(O)c2c1=O,9.89%
19,COc1ccc(/C=C(\NC(=O)c2ccc(OC)c(OC)c2)C(=O)N2CCN(C)CC2)cc1,-19.4%
20,Cc1ccc(CN2C(=O)c3ccccc3Sc3ccc(C(=O)NCCN4CCOCC4)cc32)cc1,-15.2%
21,O=C(O)C1CCCCC1C(=O)N1CCN(S(=O)(=O)c2ccc(F)cc2)CC1 (centres unmarked),8.47%

row,SMILES,"hERG current change (%, negative = inhibition) at 10uM"
1,CCOC(=O)c1[nH]c2ccc(OCC)cc2c1NC(=O)CN1CCN(c2ccccc2)CC1,17.9%
2,O=C(CCc1nnc(CCCCc2ccccc2)o1)NCCN1CCCCC1=O,18.2%
3,COc1ccc(N2CCN(C(=O)c3cccc(Br)c3)CC2)c([N+](=O)[O-])c1,-87.1%
4,COc1ccc(CCNC(=O)NC2CCCCC2)cc1OC,8.03%
5,CCN1CCN(CCCNC(=O)c2csc3c2CCCCC3)CC1,-7.21%
6,Cc1csc(NC(=O)CS(=O)(=O)c2ccccc2)n1,-18.1%
7,Cn1c(N2CCN(C(=O)NCc3ccccc3)CC2)nc2ccccc21,-60%
8,COc1ccc(OCC(O)CNCCNc2nccc(C(F)(F)F)n2)cc1 (centres unmarked),-23.3%
9,CCCC(c1nnnn1Cc1cccs1)N1CCN(c2nc3ccccc3s2)CC1 (centres unmarked),-22.4%
10,O=C(O)C(=O)O.O=S(=O)(c1ccc(F)cc1)N1CCN(CC(O)COc2ccccc2F)CC1 (centres unmarked),-14.5%
11,Cc1ccc(Nc2ncc3c(n2)CC(C)(C)CC3=O)cc1,-10%
12,COCCNC(=O)CSCc1c(F)cccc1Cl,3.73%
13,N#CCCN1CCN(C(CNS(=O)(=O)c2ccc(Cl)cc2)c2ccccc2)CC1 (centres unmarked),-34.2%
14,CN1CCC(OC(=O)c2cccc(Cl)c2)CC1.Cl,-8.64%
15,C#Cc1ccc([C@@H]2C=C(C(=O)NC3CC3)O[C@H](OCC)[C@H]2CCCO)cc1,-35.2%
16,Cn1c(=O)c2[nH]c(-c3ccc(S(=O)(=O)O)cc3)nc2n(C)c1=O.O,10.2%
17,Cn1c(=S)c2[nH]c(SCCN3CCCC3)nc2n(C)c1=O,10.5%
18,COCCCNc1nnc(Cc2ccccc2)c2ccccc12,-31.4%
19,COc1ccc(/C=N\NC(=O)c2ccccc2F)cc1COc1ccc(F)cc1F,11.7%
20,Cc1cccn2c(=O)c3cc(C#N)c(=NC(=O)c4cccs4)n(CC(C)C)c3nc12,-11.5%
21,CC(Oc1coc(CN2CCN(C(=O)c3ccco3)CC2)cc1=O)c1ccccc1 (centres unmarked),11.5%

row,SMILES,"hERG current change (%, negative = inhibition) at 10uM"
1,Cc1ccc(C2NC(=O)c3c(sc4c3CCN(C)C4)N2)s1 (centres unmarked),-36.8%
2,CC1CCCN(C(=O)CN2C(=O)C(C)Oc3ccccc32)C1 (centres unmarked),8.2%
3,COC(=O)[C@H]1Cc2c([nH]c3ccccc23)[C@H](c2ccccc2)N1,5.76%
4,CCN1CCCC1CNC(=O)c1cc2ccc(OC)cc2[nH]1 (centres unmarked),-12.4%
5,COc1ccc(-c2nc(C)ncc2-c2csc(C)n2)c(O)c1,11%
6,O=C(CN1C(=O)COc2ccccc21)NCCN1CCOCC1,11.3%
7,O=C(COc1ccc2ccccc2c1)N1CCN(C(=O)c2cccs2)CC1,-50%
8,CN(C)CCCNC(=O)c1cc(C(=O)C2CCCCC2)c[nH]1,-3.99%
9,CCc1ccccc1NC(=O)CN1CCN(C(=O)CNC(=O)Cc2cccc3ccccc23)CC1,-59.6%
10,CCn1cc(CN2CCC(C(=O)Nc3ccc(Oc4ccccc4F)cc3)CC2)c(C)n1,-72.9%
11,Cc1cc(C(=O)COC(=O)c2cccnc2Cl)c(C)n1CC1CCCO1 (centres unmarked),-20.1%
12,CN(C)CC#CCC(O)(c1ccccc1)c1ccccc1,-2.15%
13,CCOC(=O)c1cc(-c2ccccc2C)nn1CC1CC(c2ccc(OC)cc2)=NO1 (centres unmarked),3.54%
14,COc1cc(C(=O)NC(=S)Nc2nccs2)cc(OC)c1OC,17.7%
15,CCN1CCN(C(=O)/C(=C/c2cccs2)NC(=O)c2ccc(C)c(C)c2)CC1,-75.6%
16,COc1ccc(CCC(=O)NNC(=O)Nc2ccccc2Cl)cc1,4.25%
17,COc1cc(OC)cc(C(=O)NNC(=S)NC(=O)c2cccnc2)c1,14.4%
18,Cl.O=C1CSC(c2ccccc2F)N1CCN1CCCCC1 (centres unmarked),-10.6%
19,Cc1nn(-c2ccccc2)c2nc(=O)n(-c3ccccc3)cc12,-10.9%
20,COc1cc(C(=O)NC(c2ccccc2)c2ccccc2)cc(OC)c1C,15.2%
